# In PubChem BioAssay (NCATS):
# Records with an inconclusive call do not appear. A call without a number means that no potency is given here. Calls of active or inactive are those of the source. The call rests on the fitted dose curve; in most records, active means well fitted curve in the direction sought with a large enough effect; inconclusive means small, poorly fitted or top-dose-only effect, or another doubt; inactive means no such curve, though single readings can be large; an effect the other way counts as inactive or inconclusive.
# Assays:
# [1] = target: Glutathione peroxidase 1 (Homo sapiens) (UniProt P07203); assay: Primary qHTS Assay for Inhibitors of Recombinant Selenoprotein Glutathione Peroxidase 1 (GPX1) (AID 1845191); further: nearly all actives have a fitted effect of over 65% in size
# Glutathione peroxidase 1 (Homo sapiens), sequence (P07203 whole entry, looked up): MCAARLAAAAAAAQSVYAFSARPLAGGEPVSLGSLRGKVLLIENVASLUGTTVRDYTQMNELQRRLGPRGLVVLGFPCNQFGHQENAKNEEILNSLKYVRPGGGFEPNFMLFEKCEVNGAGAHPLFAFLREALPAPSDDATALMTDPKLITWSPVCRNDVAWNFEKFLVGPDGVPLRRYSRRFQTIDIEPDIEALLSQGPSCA
# Method in brief: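 GR-coupled readout: NADPH consumption tracked by fluorescence, ex 340/em 450 nm, at t=0 and after 15 min at RT. Final mix 10 nM GPX1, 1 mM GSH, 0.5 mM CHP, 0.5 mM NADPH, 100 nM GR, 0.01% BSA, following 30 min enzyme–compound preincubation.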
# [2] = target: Phospholipid hydroperoxide glutathione peroxidase GPX4 (Homo sapiens) (UniProt P36969); assay: Primary qHTS Assay for Inhibitors of Recombinant Selenoprotein Glutathione Peroxidase 4 (GPX4) (AID 1845192); further: nearly all actives have a fitted effect of over 65% in size
# Phospholipid hydroperoxide glutathione peroxidase GPX4 (Homo sapiens), sequence (P36969 whole entry, looked up): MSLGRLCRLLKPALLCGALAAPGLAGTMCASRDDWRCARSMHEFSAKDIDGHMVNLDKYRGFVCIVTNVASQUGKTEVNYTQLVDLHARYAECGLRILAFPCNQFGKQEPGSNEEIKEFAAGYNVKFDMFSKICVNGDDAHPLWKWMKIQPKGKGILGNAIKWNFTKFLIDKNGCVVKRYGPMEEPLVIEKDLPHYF
# Method in brief: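 Steps: GPX4 plus compound, 30 min RT; add GR/GSH/NADPH master mix; start with cumene hydroperoxide; read 340/450 nm fluorescence at 0 and 15 min. Finals were 200 nM GPX4, 1 mM GSH, 0.5 mM CHP, 0.5 mM NADPH, 100 nM GR.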
# [3] = Quantitative High-Throughput drug screen in 47 multiple myeloma cell lines against the NCATS MIPE library collection: FR4_PLB cell viability assay (AID 1918924; further: nearly all actives have a fitted effect of over 35% in size; further: potency means the concentration at half of the fitted maximal effect)
# Method in brief: (§1)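 We plated 500 myeloma cells per well, pinned in MIPE 4.0 compounds, and incubated for 48 hours at 37C. ATP was then quantified with CellTiter-Glo, with DMSO and media-only wells defining 100% and 0%.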
# [4] = Quantitative High-Throughput drug screen in 47 multiple myeloma cell lines against the NCATS MIPE library collection: Delta47_JCRB cell viability assay (AID 1918925; further: nearly all actives have a fitted effect of over 45% in size; further: potency means the concentration at half of the fitted maximal effect)
# Method in brief: (§2)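 Steps: seed 500 cells per well; pin-transfer MIPE 4.0 library; incubate 48 h at 37C, 5% CO2, humidified; add CellTiter-Glo, 5 min room temperature; read luminescence.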
# [5] = Quantitative High-Throughput drug screen in 47 multiple myeloma cell lines against the NCATS MIPE library collection: EJM_DSMZ cell viability assay (AID 1918926; further: nearly all actives have a fitted effect of over 30% in size; further: potency means the concentration at half of the fitted maximal effect)
# Method in brief: as §2
# [6] = Quantitative High-Throughput drug screen in 47 multiple myeloma cell lines against the NCATS MIPE library collection: Karpas620_DSMZ cell viability assay (AID 1918959); further: nearly all actives have a fitted effect of over 30% in size; further: potency means the concentration at half of the fitted maximal effect
# Method in brief: as §1
# [7] = Quantitative High-Throughput drug screen in 47 multiple myeloma cell lines against the NCATS MIPE library collection: KMM1_JCRB cell viability assay (AID 1918960); further: nearly all actives have a fitted effect of over 30% in size
# Method in brief: (§3)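 Cell viability inhibition in this qHTS is measured via ATP content (CellTiter-Glo) after 48 h drug exposure at 37 °C. Wells hold 500 cells; DMSO-treated wells define 100% and medium-only wells 0%.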
# [8] = target: Luciferin 4-monooxygenase (Photinus pyralis) (UniProt P08659); assay: Primary firefly luciferase (FLuc) qHTS assay for identification of artifact compounds. (AID 1845220); settings: outcome: dose series up to 54.1 µM unless noted; further: nearly all actives have a fitted effect of over 60% in size
# Method in brief: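 D-luciferin and ATP (10 uM each, final) in Tris acetate buffer pH 7.6 were incubated with compounds for 15 min at room temperature. The reaction was started with 10 nM Photinus pyralis luciferase and luminescence read after 5 min. Percent inhibition was fitted to a 4-parameter Hill equation.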
# [9] = Primary fluorescence-based thiol-reactive (MSTI) qHTS assay for identification of artifact compounds. (AID 1845221);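 further: series mostly up to about 54 µM; thiol-reactive compounds lower the probe fluorescence signal; nearly all actives have a fitted effect of over 65% in size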
# Method in brief: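 qHTS titration of compound; 4 uM MSTI, PBS pH 7.4, 2% DMSO; 1 h RT, dark; fluorescence 525/598 nm; normalized to Acetyl-MSTI and MSTI; 4-parameter Hill fit.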
# [10] = system: Nanoluciferase (engineered Oplophorus gracilirostris luciferase); assay: Primary Nanoluciferase (NLuc) qHTS assay for identification of artifact compounds. (AID 1845222); further: series mostly up to about 54 µM
# Method in brief: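 Diluted conditioned medium from NLuc-expressing S16 cells treated with compounds for 15 min at room temperature, then Nano-Glo substrate added; luminescence read after 5 min. Percent inhibition versus no-enzyme and DMSO controls fitted to 4-parameter Hill equation.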
# [11] = Primary redox qHTS assay for identification of artifact compounds. (AID 1845223)
# Method in brief: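 Redox-cycling detection via DTT (250 uM final) oxidation coupled to Amplex Red (25 uM)/HRP (250 mU/mL) in HBSS. 15 min preincubation plus 30 min after DTT, room temperature. Ex/Em 525/598 nm; 4-parameter Hill fit against DMSO and 10 uM DA3003.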
# [12] = Quantitative High-Throughput drug screen in 47 multiple myeloma cell lines against the NCATS MIPE library collection: AMO1_DSMZ cell viability assay (AID 1918927; further: nearly all actives have a fitted effect of over 30% in size; further: potency means the concentration at half of the fitted maximal effect)
# Method in brief: as §2
# [13] = Quantitative High-Throughput drug screen in 47 multiple myeloma cell lines against the NCATS MIPE library collection: INA6_PLB cell viability assay (AID 1918965; further: nearly all actives have a fitted effect of over 55% in size; further: potency means the concentration at half of the fitted maximal effect)
# Method in brief: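 Viability readout: CellTiter-Glo luminescence following 5 min room-temperature incubation with reagent. Prior exposure: 48 h, 37C, humidified 5% CO2, 500 cells per well.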
# [14] = Quantitative High-Throughput drug screen in 47 multiple myeloma cell lines against the NCATS MIPE library collection: ARP1_JJKsccF8 cell viability assay (AID 1918928; further: nearly all actives have a fitted effect of over 40% in size; further: potency means the concentration at half of the fitted maximal effect)
# Method in brief: as §3
# [15] = Quantitative High-Throughput drug screen in 47 multiple myeloma cell lines against the NCATS MIPE library collection: ARD_JJKsccE7 cell viability assay (AID 1918929; further: potency means the concentration at half of the fitted maximal effect)
# Method in brief: as §2
# [16] = Quantitative High-Throughput drug screen in 47 multiple myeloma cell lines against the NCATS MIPE library collection: KHM11_PLB cell viability assay (AID 1918962); further: nearly all actives have a fitted effect of over 35% in size; further: potency means the concentration at half of the fitted maximal effect
# Method in brief: as §1
# [17] = Quantitative High-Throughput drug screen in 47 multiple myeloma cell lines against the NCATS MIPE library collection: JIM3_ECACC cell viability assay (AID 1918963; further: nearly all actives have a fitted effect of over 35% in size; further: potency means the concentration at half of the fitted maximal effect)
# Method in brief: as §1
# [18] = Quantitative High-Throughput drug screen in 47 multiple myeloma cell lines against the NCATS MIPE library collection: JIM1_ECACC cell viability assay (AID 1918964; further: potency means the concentration at half of the fitted maximal effect)
# Method in brief: as §2
# [19] = Quantitative High-Throughput drug screen in 47 multiple myeloma cell lines against the NCATS MIPE library collection: JJN3_DSMZ cell viability assay (AID 1918966; further: nearly all actives have a fitted effect of over 50% in size; further: potency means the concentration at half of the fitted maximal effect)
# Method in brief: as §2
Structure (SMILES),Potency [1],Potency [2],Potency [3],Potency [4],Potency [5],Potency [6],Potency [7],outcome [8],Potency [9],outcome [10],outcome [11],Potency [12],Potency [13],Potency [14],Potency [15],Potency [16],Potency [17],Potency [18],Potency [19]
C[C@]12CC[C@H]3[C@@H](CCC4=CC(=O)CC[C@@]43C)[C@H]1CC[C@H]2OC(=O)CCC1CCCC1,inactive,inactive,inactive,inactive,16.6 µM (active),inactive,inactive,–,–,–,–,–,–,–,–,–,–,–,–
O=C(NCC1CCOCC1)c1cnc(Nc2ccc(Cl)cc2Cl)nc1C(F)(F)F,inactive,inactive,14.8 µM (active),7.43 µM (active),inactive,5.26 µM (active),inactive,inactive,inactive,inactive,inactive,18.7 µM (active),18.7 µM (active),–,–,–,–,–,–
CCN1CCN(C(=O)Cc2ccc(Nc3ncc(F)c(Nc4ccc(C(=O)Nc5ccccc5Cl)cc4)n3)cc2)CC1,inactive,inactive,3.72 µM (active),1.32 µM (active),8.33 µM (active),1.87 µM (active),–,inactive,inactive,inactive,inactive,1.05 µM (active),0.935 µM (active),3.72 µM (active),0.743 µM (active),2.35 µM (active),3.72 µM (active),2.09 µM (active),7.43 µM (active)
CC(=O)Nc1ccc(OC[C@](C)(O)C(=O)Nc2ccc([N+](=O)[O-])c(C(F)(F)F)c2)cc1,inactive,inactive,inactive,–,–,inactive,–,inactive,–,inactive,inactive,–,–,–,inactive,inactive,inactive,–,–
CC(C)[C@H]1C(=O)N[C@H](CO)Cc2c[nH]c3cccc(c23)N1C,inactive,inactive,–,inactive,inactive,inactive,inactive,–,–,–,–,inactive,–,inactive,–,–,–,–,–
c1ccc2c(CN3CCNCC3)cccc2c1,inactive,inactive,inactive,inactive,inactive,inactive,inactive,–,–,–,–,inactive,inactive,inactive,inactive,inactive,inactive,inactive,–
CN[C@@H]1Cc2cccc3[nH]c(=O)n(c23)C1,inactive,inactive,11.8 µM (active),inactive,inactive,inactive,–,–,–,–,–,–,inactive,–,–,–,inactive,–,inactive
C[C@](O)(COc1ccc(C#N)cc1)C(=O)Nc1ccc(C#N)c(C(F)(F)F)c1,inactive,inactive,inactive,–,–,–,–,–,–,–,–,–,–,inactive,–,–,–,–,inactive
COC1=C[C@@H]2[C@@H]3Cc4ccc(OC)c(O)c4[C@]2(CCN3C)CC1=O,inactive,inactive,–,3.32 µM (active),–,20.9 µM (active),–,inactive,inactive,inactive,inactive,3.32 µM (active),8.33 µM (active),26.4 µM (active),6.62 µM (active),4.69 µM (active),9.35 µM (active),–,–
Cc1[nH]nc2ccc(-c3cncc(OC[C@@H](N)Cc4c[nH]c5ccccc45)c3)cc12,inactive,inactive,0.833 µM (active),0.209 µM (active),0.935 µM (active),inactive,–,inactive,inactive,inactive,inactive,inactive,0.372 µM (active),3.32 µM (active),inactive,0.132 µM (active),1.48 µM (active),–,0.264 µM (active)
C#CC1(O)CCC2C3CCC4=CC(=O)CCC4(C)C3CCC21C (centres undefined),inactive,inactive,–,inactive,inactive,inactive,inactive,–,–,–,–,inactive,inactive,inactive,inactive,inactive,–,–,–
O=C1C=CC[C@@H]2[C@H]3CCCN4CCC[C@@H](CN12)[C@@H]34,inactive,inactive,11.8 µM (active),–,inactive,inactive,inactive,inactive,inactive,inactive,inactive,inactive,–,inactive,–,–,inactive,–,–
